An excerpt weighted towards active compounds, which were near 2.4% of everything screened.
Anesthetic bind – qHTS Assay for Identification of Novel General Anesthetics | Ferritin light chain (Equus caballus), P02791 | apoferritin/1-aminoanthracene competitive binding, fluorescence | Potency, µM (doses to about 77.5 µM), inactives show at the top dose activity change, negative = displacement, most hits filed as inhibitors | 350,000 compounds, 0.074% hits; note: % is set by controls: 0 for no effect and ±100 for the full control effect; nearly all actives have a fitted effect of over 20% in size
Target sequence (P02791 2-175 limits assumed): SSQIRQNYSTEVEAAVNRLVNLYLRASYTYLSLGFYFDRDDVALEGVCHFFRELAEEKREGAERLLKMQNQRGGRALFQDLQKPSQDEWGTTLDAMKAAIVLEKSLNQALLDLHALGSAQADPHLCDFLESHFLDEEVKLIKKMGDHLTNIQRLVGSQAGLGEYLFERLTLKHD
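Apoferritin-based anesthetic binding model; compound displacement of fluorescent 1-AMA measured as endpoint fluorescence after 10 minutes at room temperature, scaled to free-ligand and complex controls.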
TGFb inhibitor – qHTS for Inhibitors of TGF-b | HepG2 CAGA-GFP TGF-b/SMAD3 reporter, GFP fluorescence, 18 h; TGF-beta stimulated, 500 pg/mL final | Potency, µM (series often up to 46.1 µM), without a hit: top-dose activity, negative = inhibition, actives largely listed as inhibitors | 410,000 compounds, 1.2% hits | AID 588855, 2011; note: % is set by controls: 0 for no effect and ±100 for the full control effect; nearly all actives have a fitted effect of over 65% in size
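Inhibition was scored as loss of TGF-beta-induced (500 pg/mL final, 18 hours, 37 degrees C) GFP in HEPG2 cells carrying a CAGA-GFP reporter, in DMEM with 1% FBS. Well GFP was summed per cell; Activity was normalised to unstimulated and stimulated DMSO wells, then concentration-response fitting.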
HepG2 tox – qHTS for Inhibitors of TGF-b: Cytotox Counterscreen | HepG2 CAGA-GFP viability, ATP luminescence, 18 h | Potency, µM (highest dose often 46.1 µM), without a hit: at the top dose activity change, negative = cytotoxicity, usual class: cytotoxic | 410,000 compounds, 0.76% hits
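HepG2 CAGA-GFP cells (1000/well, DMEM with 1% FBS) received compound, then TGF-beta at 500 pg/mL final, and were incubated 18 hours at 37 degrees C. Viability was read by CellTiter-Glo luminescence. Media-only wells were set as complete cell-killing and DMSO as no toxicity.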
ATXN viability – Viability Counterscreen for Primary qHTS for Inhibitors of ATXN expression; S2 cells (HEK-293 line with an ATXN2-luciferase reporter) viability, CellTiter-Fluor protease fluorescence, 24 h; Potency, µM (doses to about 56.7 µM), usual class: cytotoxic; AID 651635, 2014; 400,000 compounds, 0.49% hits; note: nearly all actives have a fitted effect of over 40% in size
ATXN2 expr inh – Primary qHTS for Inhibitors of ATXN expression; HEK-293 ATXN2-luciferase reporter, luminescence, 24 h; Potency, µM (doses to about 57 µM), without a hit: top-dose activity change, negative = inhibition, usual class: inhibitors; 360,000 compounds, 0.72% hits; note: % is set by controls: 0 for no effect and ±100 for the full control effect; nearly all actives have a fitted effect of over 55% in size
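ATXN2-luciferase reporter cells (luciferase flanked by upstream and downstream ATXN2 gene portions) were treated 24 h at 37 °C with compounds at up to 57 uM. SteadyGlo luminescence gave expression; GF-AFC fluorescence gave viability.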
* hit, by the source's call; i = inactive; ? = inconclusive; . = no result shown; [ ] = dose if it differs, or a comment. Calls come from the whole dose curve; as a rule, active = well fitted curve in the direction sought with a large enough effect; inconclusive = small, poorly fitted or top-dose-only effect, or another doubt; inactive = no such curve, though single readings can be large; an effect the other way counts as inactive or inconclusive. Potency is the fitted concentration of half-maximal effect.

SMILES	Anesthetic bind	TGFb inhibitor	HepG2 tox	ATXN viability	ATXN2 expr inh
O=c1[nH]c2ccccc2nc1NCc1ccccc1	?	7.0%	0.1%	i	23.8%
COC(=O)NC(c1ccccc1)[C@@]1(C(=O)OC)CCCC1=O (stereo partly drawn)	-12.3%[15.3 µM]	.	.	.	.
C=C1C(=O)OC2C=C(C)CCC=C(C)CCC12 (stereo not drawn)	52.3%	.	.	.	-3.9%
COCCc1ccc(OCC2CO2)cc1 (stereo not drawn)	.	.	.	i	6.8%
COc1ccc(NS(=O)(=O)c2ccc(-c3cnc(C4CC4)o3)cc2)cc1OC	-15.5%	-30.7%	-21.6%	i	.
Cc1ccc(NS(=O)(=O)c2cc(-c3cnc(C4CC4)o3)ccc2C)cc1Cl	41.2%	7.08µM*	11.2µM*	i	-7.9%
CC1CCCN(C(=O)CSc2nnc3ccccn23)C1 (stereo not drawn)	.	10.7%	9.4%	?	.
CCCCCCCCCC[n+]1cccc(Br)c1	.	?	-30.5%	.	.
NS(=O)(=O)c1ccc(Sc2nc3ccccc3s2)c([N+](=O)[O-])c1	6.7%	?	12.6µM*	i	?
Cc1cccc(NC(=O)c2ccc([N+](=O)[O-])s2)c1C	-12.9%	11.2µM*	14.1µM*	?	-38.7%
O=C(Nc1ccc(-c2nc3ccccc3o2)c(O)c1)c1cc(-n2cnnc2)ccc1Cl	-15.5%	0.0%	17.8µM*	i	-39.2%
Cc1cc(C)c(OCCNC(=O)c2ccccc2Sc2ccccc2C#N)c(C)c1	8.9%	-25.0%	-28.1%	i	-21.7%
COC(=O)C(Cc1ccc(O)cc1)NC(=O)C1CCN(S(=O)(=O)c2ccc(C)cc2)CC1 (stereo not drawn)	-0.7%	8.3%	-1.0%	i	-11.7%
Cc1nnc(N/N=C\c2ccc(-c3ccccc3[N+](=O)[O-])o2)n1N	-3.5%	8.91µM*	-105.8%	i	7.2%
CC(=O)c1sc(NC(=O)CCCc2nc3ccccc3c(=O)[nH]2)nc1-c1ccccc1	.	20µM*	11.2µM*	i	.
COc1ccc2oc(=O)c(C(=O)Nc3cccc(C(=O)O)c3)cc2c1	-1.2%	36.1%	-1.4%	i	0.891µM*
CN(C)c1ccc(/C=C(\C#N)c2ccccn2)cc1	-2.3%	26.6%	-61.9%	i	11.2µM*
CCOC(=O)c1c(C)nn(-c2ccc(NC(=O)c3cccs3)cc2)c1C	-10.8%	-12.1%	-18.8%	i	28.2µM*
CCCc1cnc(NCCNCC(O)COc2ccc(Cl)c(Cl)c2)nc1 (stereo not drawn)	?	?	20µM*	?	?
Cc1ccc(NC(=O)c2ccc(Cl)c(S(=O)(=O)Nc3c(C)n(C)n(-c4ccccc4)c3=O)c2)cc1Cl	.	-25.2%	8.3%	i	1.6%
COc1cc(/C=N/N=C2/NC(=O)C(CC(=O)O)S2)ccc1OCc1ccc(Cl)cc1 (stereo not drawn)	-3.9%	0.0%	20.4%	i	70.9%
CC(C)c1cnn2c(NCc3ccccc3)cc(N[C@@H](CO)[C@H](O)CO)nc12	.	.	.	.	0.273µM*
COc1cccc(/C=N/NC(=O)c2c(C)nc3ccc(Br)cn23)c1O	-15.5%	?	-19.0%	i	0.631µM*
O=C(O)C1=CO[C@@H](O[C@@H]2O[C@H](CO)[C@H](O)[C@H](O)[C@H]2O)[C@@H]2C(CO)=CC[C@H]12	.	.	.	.	2.0%
Cn1cnc([N+](=O)[O-])c1S(=O)(=O)Oc1ccc(Cl)cc1	.	?	22.4µM*	.	?
COC(=O)c1ccccc1NC1=C/C(=N\S(=O)(=O)c2ccc(C(=O)O)cc2)c2ccccc2C1=O	0.2%	8.91µM*	15.8µM*	17.8µM*	?
C=C1C=C(C)n2ncc(C(=O)Nc3ccccc3C(=O)OC)c2N1	.	-0.8%	-0.8%	.	.
C[C@@]12CCC[C@H]1[C@@H]1CC[C@H]3C[C@@H](O)CC[C@]3(C)[C@H]1CC2	.	.	.	25.1µM*	12.1%
Cc1ccc2oc(-c3ccc(NC(=O)COc4ccccc4)cc3O)nc2c1	.	-6.9%	-30.3%	.	.
CCCCCC(=O)O[C@@]1(C(C)=O)CCC2C3CCC4=CC(=O)CC[C@@]4(C)C3CC[C@]21C (stereo partly drawn)	-5.7%	.	.	.	.
